A549 tox-1: A549 cytotoxicity, counter-screen for Nrf2 inhibitors; A549 ARE-Fluc cells, CellTiter-Fluor viability, 18-24 h; Potency, µM (series often up to 46 µM), for inactives: top-dose activity change, negative = cytotoxicity, actives largely listed as inhibitors; 0.16% of 390,000 active; further: potency means the concentration at half of the fitted maximal effect; on the % scale 0 is the no-effect control and ±100 the full control effect
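A549 ARE_Fluc cells in 5% FBS OPTI-MEM were exposed to compounds in concentration-response for 18-24 h at 37 deg C. Viability was read by CellTiter-Fluor fluorescence (Ex 405/Em 525) after 30 min, before the luciferase read.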
Nrf2 block: inhibitors of Nrf2 signaling. Potency, µM (series often up to 46 µM), without a hit: at the highest dose activity change, negative = inhibition, usual class: inhibitors. AID 504444. 2.1% of 360,000 active. A549 ARE-Fluc reporter, luciferase luminescence, 18-24 h; further: potency means the concentration at half of the fitted maximal effect; on the % scale 0 is the no-effect control and ±100 the full control effect; nearly all actives have a fitted effect of over 60% in size
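Nrf2 function is reported as luminescence of an ARE-controlled luciferase in A549 cells. Compounds were tested at several concentrations, and a CellTiter-Fluor read on the same wells flagged cytotoxicity.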
IL2 activator: activates IL-2 in a cell-based reporter assay; IL-2 activation reporter assay, cell-based qHTS; stimulated with anti-CD3/CD4/CD28 beads; in transgenic mouse T cells; activation, % (series mostly up to about 46 µM); 0.065% of 360,000 active; AID 652025; in the data active means activation above about 50%; inconclusive means mostly about 30% to 49%; further: 0% is about no effect
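Using fluorescent plate cytometry, EGFP and DsRed are detected in transgenic mouse T cells stimulated 18 h at 37 degrees C with antibody-coated beads after 60 min compound pretreatment.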
Nrf2 activator: activators of Nrf2 (ARE) signaling | AREc32 ARE-luciferase reporter (MCF7-derived line), luminescence, 24 h | Potency, µM (titrated, usually from 46.1 µM), inactives show at the highest dose activation, hits mostly activators | 0.31% of 410,000 active | AID 624171; further: potency means the concentration at half of the fitted maximal effect; % of control where 0% means no effect; nearly all actives have a fitted effect of over 65% in size
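Luminescent ARE reporter assay in AREc32_Fluc cells: overnight plating at 37 deg C, 24 hr compound incubation, Steady-Glo added, 30 min RT before reading.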
FLuc enzyme inh: firefly luciferase inhibition, Nrf2 hit validation. shares compounds with Nrf2 block. purified firefly luciferase, luminescence inhibition. 4% of 1,400 active. AID 720522. Potency, µM (doses to about 57.5 µM), without a hit: at the top dose activity change, negative = inhibition, actives largely listed as inhibitors; further: potency means the concentration at half of the fitted maximal effect; on the % scale 0 is the no-effect control and ±100 the full control effect; nearly all actives have a fitted effect of over 65% in size
Target sequence (P08659 whole entry, looked up): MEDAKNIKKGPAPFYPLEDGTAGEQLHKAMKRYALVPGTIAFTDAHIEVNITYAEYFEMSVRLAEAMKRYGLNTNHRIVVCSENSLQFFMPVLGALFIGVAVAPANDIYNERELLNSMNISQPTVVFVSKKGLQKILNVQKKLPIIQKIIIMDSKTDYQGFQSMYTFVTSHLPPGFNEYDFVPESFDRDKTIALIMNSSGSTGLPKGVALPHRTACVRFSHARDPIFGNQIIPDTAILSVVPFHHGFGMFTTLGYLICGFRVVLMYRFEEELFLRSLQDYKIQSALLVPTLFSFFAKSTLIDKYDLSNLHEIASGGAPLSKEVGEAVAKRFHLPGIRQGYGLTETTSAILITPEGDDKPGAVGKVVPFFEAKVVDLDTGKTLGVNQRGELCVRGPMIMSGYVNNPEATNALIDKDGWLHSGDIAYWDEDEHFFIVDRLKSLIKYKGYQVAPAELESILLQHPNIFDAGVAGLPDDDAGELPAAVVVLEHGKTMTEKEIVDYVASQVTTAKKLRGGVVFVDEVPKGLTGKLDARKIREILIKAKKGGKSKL
A549 tox-2: A549 cytotoxicity, Nrf2 inhibitor counterscreen | A549 ARE-Fluc cells, cytotoxicity counterscreen | 2% of 1,400 active | AID 720523 | Potency, µM (titrated, usually from 46.1 µM), for inactives: at the highest dose activity change, negative = cytotoxicity, usual class: inhibitors | shares compounds with Nrf2 block;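 further: potency means the concentration at half of the fitted maximal effect; cells exposed to compounds for 18 to 24 hours; on the % scale 0 is the no-effect control and ±100 the full control effect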
ARE-Fluc inh: confirmation of Nrf2 inhibitors in A549 ARE reporter cells. shares compounds with Nrf2 block. A549 ARE-firefly luciferase reporter, luminescence. Potency, µM (series often up to 46.1 µM), for the others: at the top dose activity change, negative = inhibition, actives largely listed as inhibitors. 74% of 1,400 active. AID 720524; further: potency means the concentration at half of the fitted maximal effect; on the % scale 0 is the no-effect control and ±100 the full control effect; nearly all actives have a fitted effect of over 65% in size
* marks the source's active call; other numbers are inactive results; u = inconclusive; x = not tested or not shown; [ ] = another dose, or the depositor's remark. Most compounds without a hit are left out; they make up all but 2.3% or so of the library. Unless noted, the call rests on the fitted dose curve; in most records, active means well fitted curve in the direction sought with a large enough effect; inconclusive means small, poorly fitted or top-dose-only effect, or another doubt; inactive means no such curve, though single readings can be large; an effect the other way counts as inactive or inconclusive.

SMILES | A549 tox-1 | Nrf2 block | IL2 activator | Nrf2 activator | FLuc enzyme inh | A549 tox-2 | ARE-Fluc inh
COC(=O)c1ccc(OC)c(CSc2nnc(COc3cccc(C)c3)o2)c1 | -14% | u | -2 | 0% | x | x | x
NN=C1c2cc(S(=O)(=O)NCCO)ccc2-c2ccc(S(=O)(=O)NCCO)cc21 | 2% | 20% | x | x | x | x | x
C[n+]1c2n(c3ccccc31)N=C(c1ccccc1)CS2 | u | 3.7µM* | -3 | 8.9µM* | 0% | -9% | x
CCN(C(=O)COC(=O)CNC(=O)c1ccc2ccccc2c1)c1c(N)n(Cc2ccccc2)c(=O)[nH]c1=O | 9% | -4% | -2 | 0% | x | x | x
Cc1ccc(/C=C2/SC(=S)N(CCCC(=O)Nc3ccc(O)cc3)C2=O)cc1 | u | 9.2µM* | 0 | 3% | u | u | 13µM*
Oc1cccc2c(CC(O)c3c[nH]c4ccccc34)ccnc12 (stereo not given) | x | x | x | x | -15% | -29% | 4.1µM*
CCOc1ccccc1OCC(=O)Nc1cccc(S(=O)(=O)N2CCCCCC2)c1 | 3% | 4% | 2 | 4% | x | x | x
Cc1ccc(CNc2c(C)c(C)nc3nncn23)cc1 | -7% | 3.7µM* | x | 4% | -1% | 1% | 4.1µM*
COc1ccc2cc3c(N)nn(C(=O)c4ccccc4Cl)c3nc2c1 | -3% | 9.2µM* | 2 | -2% | -28% | -20% | u
CC(=O)Nc1ccc(NC(=O)c2cc3c(=O)n(Cc4cccnc4)ccc3nc2C)cc1 | 0% | 7% | x | -1% | x | x | x
CCOc1ccc(OCc2ccc(C(=O)N/N=C(\C)c3ccccn3)cc2)cc1 | u | u | -1 | 13% | x | x | x
C[n+]1ccccc1/C=C/c1ccc([N+](=O)[O-])cc1 | u | 3.7µM* | 0 | 0% | 1% | u | 7.3µM*
COc1ccc(-c2c(C)sc(NC(=O)c3ccnn3C)c2C#N)cc1 | -9% | 6.5µM* | -2 | 5% | -14% | u | x
CCCN(C(=O)c1c(C)oc2ncnc(N3CCOCC3)c12)c1ccc(Cl)c(Cl)c1 | -8% | 7%[9.27 µM] | x | 4% | x | x | x
Cc1cc2c(c(C)c1Cl)C(c1ccc3c(c1)OCO3)CC(O)(c1ccccc1)O2 (stereo not given) | -18% | u | x | x | x | x | x
COc1ccccc1N=c1oc2cc(O)ccc2cc1C(=O)NCC1CCCO1 (stereo not given) | x | u | -1 | 2% | -16% | 0% | 13µM*
O=C1S/C(=C/c2ccc(N3CCOCC3)o2)C(=O)N1Cc1ccc(F)cc1 | 3% | 19% | 8 | 1% | x | x | x
COc1cc2c(NC3CCN(C(C)C)CC3)nc(N3CCCN(C)CC3)nc2cc1OCCCN(C)C | x | x | x | x | -1% | u | 1.6µM*
COc1ccc(CNC(=O)c2ccc(N3CCCC3)c(NC(=O)NCc3ccc(F)cc3)c2)cc1 | -4% | x | x | 3% | x | x | x
COc1ccccc1NC(=S)NN=C(C)c1ccccn1 | -18% | 1.2µM* | -1 | 0% | -28% | -22% | 2.6µM*
COc1ccc2cc3c(N)nn(C(=O)c4cccc(F)c4)c3nc2c1 | 4% | u | 0 | 1% | x | x | x
Cc1ccsc1CCN1C(=O)N(c2ccccc2)C(=O)C1CC(=O)Nc1ccc(F)cc1 (stereo not given) | -20% | -7% | x | 5% | x | x | x
COc1cc2c(cc1OC)/C(=C/C(=O)c1ccc(OC)c([N+](=O)[O-])c1)NCC2 | -24% | u | 0 | 6% | x | x | x
O=C(Nc1cccc(C(F)(F)F)c1)c1cc(S(=O)(=O)N2CCCC2)c[nH]1 | 7% | -26% | x | -1% | x | x | x
Cc1ccc(C)c(N2CCN(C(=O)c3cc(S(=O)(=O)N4CCCCC4)cn3C)CC2)c1 | 17% | x | x | 0% | x | x | x
SMILES | A549 tox-1 | Nrf2 block | IL2 activator | Nrf2 activator | FLuc enzyme inh | A549 tox-2 | ARE-Fluc inh
CCOc1ccc(S(=O)(=O)N(C)c2ccc(OCC(=O)Nc3nc4ccccc4s3)cc2)cc1 | -12% | 2.3µM* | 0 | 3% | 2% | -2% | 9.2µM*
COc1cc(OC)cc(-c2cc3nc(C)c(CCC(=O)NCc4ccccc4)c(C)n3n2)c1 | 2% | 7.3µM* | 4 | -2% | -18% | 3% | 7.3µM*
CCCCOC(=O)c1c(C)oc2c1cc(NS(=O)(=O)c1cc(OC)ccc1OC)c1ccccc12 | 0% | 5% | x | 6% | x | x | x
O=C(CSc1nc2nc(-c3cccs3)cc(C(F)(F)F)c2c(=O)[nH]1)Nc1c(F)c(F)c(F)c(F)c1F | -13% | u | -1 | 0% | x | x | x
CC(C)CCNC(=O)C(c1ccncc1)N(Cc1cccs1)C(=O)Cn1nnc(-c2ccc(F)cc2)n1 (stereo not given) | u | 2.6µM* | -2 | 9% | -3% | u | 1.5µM*
CCOc1ccc(-n2c(CCC(=O)O)ccc2-c2ccc(Br)cc2)cc1 | -2% | -2% | x | 0% | x | x | x
CCC/C=C1/CCCOC(C(=O)NCC2CC2)(C(F)(F)F)C1 (stereo not given) | -3% | 20% | x | x | x | x | x
COc1cccc(/C=N/n2c(N)c(S(=O)(=O)c3cccs3)c3nc4ccccc4nc32)c1OC | u | 3.7µM* | -3 | 0% | -1% | -13% | x
Nc1nc(-c2ccco2)nn1C(=O)c1ccc(Cl)cc1 | -7% | 7.3µM* | 0 | -1% | 1% | 0% | 4.1µM*
CC(=O)C1CCC2C3CCC4=CC(=O)CCC4(C)C3(F)C(O)CC12C (stereo not given) | -3% | 0.92µM* | -2 | 0% | 2% | -1% | 2.1µM*
CCOC(=O)c1c(C)oc2ccc(N(C(=O)c3ccncc3)S(=O)(=O)c3ccc(F)cc3)cc12 | -13% | u | x | 0% | x | x | x
Cc1c(C(=O)N2CCN(Cc3ccc4c(c3)OCO4)CC2)sc2ncnc(N3CCN(c4ccccc4)CC3)c12 | 1% | 1.2µM* | 0 | 0% | -3% | -22% | 7.3µM*
CCCC(C)NC(=O)COc1ccc(Sc2ccc(OCC(=O)NC(C)CCC)cc2)cc1 (stereo not given) | 0% | 3.7µM* | -2 | -1% | 4% | 0% | x
CCN(CC)C(=O)Cn1c(=O)n(CCCCCC(=O)NCc2ccc3c(c2)OCO3)c(=O)c2sccc21 | 2% | -10% | x | 0% | x | x | x
COc1ccc(CCNC(=O)COc2ccc(N(C)S(=O)(=O)c3ccc(Cl)cc3)cc2)cc1 | -4% | 3.7µM* | -1 | 3% | -1% | -7% | 18µM*
